We go through eight compounds from PubChem BioAssay (EPA / NIEHS).

Assay [1] in a line: BSK_3C_VCAM1: BioMAP Diversity Plus: 3C Assay for Vascular cell adhesion molecule 1 (VCAM1) Biomarker Activity (AID 2282999; active = hit-call score of the fitted dose curve at least 0.9, where 1 is the maximum; inactive = score below 0.9). The following applies: BioMAP 3C HUVEC, VCAM1 ELISA, cytokine-stimulated; actives raise or lower the signal. Put shortly: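 Human umbilical vein endothelial cells (3C system), biomarker read by ELISA 24 h after dosing; bidirectional fit against DMSO baseline. Cytotoxicity tracked by SRB total-protein staining in parallel cultures at biomarker time.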
A general note: In an ELISA, binding on a coated surface is turned into a signal by an enzyme label.

Assay [2] can be described thus: BSK_4H_Eotaxin3: BioMAP Diversity Plus: 4H Assay for Eotaxin 3 Biomarker Activity (AID 2283000; active = hit-call score of the fitted dose curve at least 0.9, where 1 is the maximum; inactive = score below 0.9;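 as to outcome: CCL26 protein level quantified by ELISA in parallel with SRB cytotoxicity check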). Conditions: primary human endothelial cells (HUVEC); actives raise or lower the signal. Put shortly:
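ELISA quantitation of CCL26 (Eotaxin-3) protein from chemically dosed human vascular endothelial cells at 24 h; increases and decreases both scored relative to DMSO-treated baseline.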

Assay [3] addresses human Peroxisome Proliferator-activated Receptor alpha (PPARa), PPARA (gene 5465) (UniProt Q07869). Briefly: ATG_PPARa_TRANS: Attagene TRANS-FACTORIAL HepG2 Assay for human Peroxisome Proliferator-activated Receptor alpha (PPARa) (AID 2283001). In outline:
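HepG2 cells transiently transfected with multiplexed GAL4-UAS reporters driven by exogenous chimeric NR-Gal4 proteins; reporter mRNA measured after 24 h dosing. Read-out by RT-PCR, 6-FAM labelling, HpaI digestion and capillary electrophoresis; gain of signal versus DMSO.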

In assay [4] the target is human Peroxisome Proliferator-activated Receptor delta (PPARd), PPARD (gene 5467) (UniProt Q03181). Put plainly: ATG_PPARd_TRANS: Attagene TRANS-FACTORIAL HepG2 Assay for human Peroxisome Proliferator-activated Receptor delta (PPARd) (AID 2283002). Put shortly: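 Fluorescence from capillary electrophoresis of labelled RT-PCR reporter fragments gives the signal; DMSO sets baseline. Cells: HepG2 transiently carrying GAL4-UAS reporter units plus chimeric nuclear receptor-Gal4 proteins, exposed to chemicals for 24 h.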
human Peroxisome Proliferator-activated Receptor delta (PPARd), PPARD (gene 5467), sequence (Q03181 whole entry, looked up, the tested form may be a part): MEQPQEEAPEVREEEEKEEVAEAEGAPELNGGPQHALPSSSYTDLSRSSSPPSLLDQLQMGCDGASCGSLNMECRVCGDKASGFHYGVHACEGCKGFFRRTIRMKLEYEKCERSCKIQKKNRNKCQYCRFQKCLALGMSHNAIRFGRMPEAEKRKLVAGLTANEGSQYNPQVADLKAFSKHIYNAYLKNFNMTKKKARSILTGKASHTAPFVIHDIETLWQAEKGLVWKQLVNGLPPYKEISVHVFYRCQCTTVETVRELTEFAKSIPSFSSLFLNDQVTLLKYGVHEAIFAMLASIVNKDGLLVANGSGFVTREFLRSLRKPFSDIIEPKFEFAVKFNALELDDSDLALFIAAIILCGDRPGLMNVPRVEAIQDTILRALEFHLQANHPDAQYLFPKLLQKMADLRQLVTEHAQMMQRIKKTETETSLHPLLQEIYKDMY

Read-out in assay [5]: Intercellular Adhesion Molecule 1 (ICAM1), ICAM1 (gene 3383)
Briefly: BSK_3C_ICAM1: BioMAP Diversity Plus: 3C Assay for Intercellular Adhesion Molecule 1 (ICAM1) Biomarker Activity (AID 2283003; active = hit-call score of the fitted dose curve at least 0.9, where 1 is the maximum; inactive = score below 0.9). The following applies: primary human endothelial cells (HUVEC); actives raise or lower the signal. In outline:
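ICAM-1 levels measured by ELISA after HUVEC cultures in the 3C system had been dosed for 24 h. Gain or loss of signal relative to DMSO was fitted in both directions.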

Assay [6] is described as follows: BSK_3C_Proliferation: Cell Proliferation Assessment in the BioMAP Diversity Plus: 3C Assay (AID 2283006; active = hit-call score of the fitted dose curve at least 0.9, where 1 is the maximum; inactive = score below 0.9;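 as to AC50: potency may reflect either rise or fall in cell number versus DMSO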). Conditions: primary human endothelial cells (HUVEC). Put shortly:
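Read-out is total protein by SRB absorbance at 560 nm, taken as a proxy for relative cell number. Primary human umbilical vein endothelium cultured below confluence was dosed for 48 h, TCA-fixed and SRB-stained; curves were fitted bidirectionally versus DMSO.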

Assay [7] concerns the target Peroxisome proliferator-activated receptor gamma (Homo sapiens) (UniProt P37231). Briefly: ATG_PPARg_TRANS: Attagene TRANS-FACTORIAL HepG2 Assay for human Peroxisome Proliferator-activated Receptor-gamma (PPARg) (AID 2283007). In outline:
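Liver-derived HepG2 cells expressing an exogenous NR-Gal4 chimera alongside GAL4-UAS reporter genes; 24 h exposure. Fluorescence of reporter RT-PCR products, separated by capillary electrophoresis, gives mRNA induction relative to DMSO.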

Assay [8] addresses Nuclear receptor subfamily 1 group I member 2 (Homo sapiens) (UniProt O75469). Put plainly: ATG_PXR_TRANS: Attagene TRANS-FACTORIAL HepG2 Assay for human Pregnane X Receptor (PXR) (AID 2283008). Put shortly: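 Read-out is fluorescence of labelled reporter cDNA fragments separated by capillary electrophoresis after RT-PCR and HpaI digestion. Source: HepG2 cells carrying PXR-GAL4/UAS reporter constructs, treated 24 h; activity fitted upward relative to DMSO.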

In assay [9] the target is human RAR-related Orphan Receptor gamma (RORg), RORC (gene 6097) (UniProt P51449). Put plainly: ATG_RORg_TRANS: Attagene TRANS-FACTORIAL HepG2 Assay for human RAR-related Orphan Receptor gamma (RORg) (AID 2283011). Put shortly: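 Chimeric RORg-Gal4 transactivation in transfected HepG2; 24 h exposure; RT-PCR/capillary electrophoresis readout of reporter mRNA, DMSO baseline.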

For assay [10], the target named is Retinoic acid receptor RXR-alpha (Homo sapiens) (UniProt P19793). Briefly: ATG_RXRa_TRANS: Attagene TRANS-FACTORIAL HepG2 Assay for human Retinoid X Receptor alpha (RXRa) (AID 2283012). In outline: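 Transient transfection of human HepG2 with multiple GAL4-UAS reporter constructs; 24 h compound exposure; total RNA isolated, reverse-transcribed, PCR-amplified, 6-FAM labelled, HpaI-cut, resolved by capillary electrophoresis. Positive-direction fit versus DMSO.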

Assay [11] deals with human Retinoid X Receptor beta (RXRb), RXRB (gene 6257) (UniProt P28702). Briefly: ATG_RXRb_TRANS: Attagene TRANS-FACTORIAL HepG2 Assay for human Retinoid X Receptor beta (RXRb) (AID 2283013). In outline: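 Transfect HepG2 with GAL4-UAS multi-reporter constructs (chimeric NR-Gal4, TRANS format); dose compound 24 h; isolate RNA, RT-PCR, FAM primer extension, HpaI digest; quantify by capillary electrophoresis; positive direction vs DMSO.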
human Retinoid X Receptor beta (RXRb), RXRB (gene 6257), sequence (P28702 whole entry, looked up, the tested form may be a part): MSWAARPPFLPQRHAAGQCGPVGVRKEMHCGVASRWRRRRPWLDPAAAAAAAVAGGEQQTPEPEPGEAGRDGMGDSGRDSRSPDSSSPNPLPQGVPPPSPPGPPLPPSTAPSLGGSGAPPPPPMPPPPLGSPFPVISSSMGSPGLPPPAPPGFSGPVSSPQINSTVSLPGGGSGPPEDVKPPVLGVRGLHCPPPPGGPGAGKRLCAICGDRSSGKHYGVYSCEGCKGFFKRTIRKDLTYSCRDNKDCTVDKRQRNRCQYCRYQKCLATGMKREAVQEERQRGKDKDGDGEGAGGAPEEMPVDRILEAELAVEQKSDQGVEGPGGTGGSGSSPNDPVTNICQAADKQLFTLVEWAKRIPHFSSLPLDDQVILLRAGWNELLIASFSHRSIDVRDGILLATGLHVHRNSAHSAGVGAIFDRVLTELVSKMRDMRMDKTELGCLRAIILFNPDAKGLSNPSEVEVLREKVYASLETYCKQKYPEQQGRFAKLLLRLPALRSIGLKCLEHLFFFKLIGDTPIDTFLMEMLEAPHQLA

Assay [12] concerns the target human Thyroid Receptor alpha (THRa1), THRA (gene 7067) (UniProt P10827). Put plainly: ATG_THRa1_TRANS: Attagene TRANS-FACTORIAL HepG2 Assay for human Thyroid Receptor alpha (THRa1) (AID 2283014). Put shortly: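 Measured here is mRNA from a GAL4-UAS reporter in transfected HepG2 cells carrying a Gal4-fused receptor, 24 h post-dose. DMSO served as negative control and baseline.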

Read-out in assay [13]: E-selectin (Homo sapiens) (UniProt P16581)
Briefly: BSK_3C_Eselectin: BioMAP Diversity Plus: 3C Assay for Eselectin Biomarker Activity (AID 2283015; active = hit-call score of the fitted dose curve at least 0.9, where 1 is the maximum; inactive = score below 0.9;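 as to outcome: cell surface E-selectin protein quantified by ELISA 24 h after dosing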). Conditions: primary human endothelial cells (HUVEC); actives raise or lower the signal. Put shortly:
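Endpoint derived by bidirectional fitting against DMSO vehicle; signal is ELISA-detected E-selectin from primary HUVEC at 24 h post-dosing, with parallel SRB staining (0.1% SRB, 560 nm) flagging cytotoxicity.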

Read-out in assay [14]: Monocyte Chemoattractant Protein-1 (MCP1), CCL2 (gene 6347)
Put plainly: BSK_3C_MCP1: BioMAP Diversity Plus: 3C Assay for Monocyte Chemoattractant Protein-1 (MCP1) Biomarker Activity (AID 2283017; active = hit-call score of the fitted dose curve at least 0.9, where 1 is the maximum; inactive = score below 0.9). The following applies: primary human endothelial cells (HUVEC); actives raise or lower the signal. In outline: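 Using human vascular primary endothelium, researchers measured MCP-1 by ELISA 24 h after treatment, with DMSO serving as negative control for bidirectional fitting.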

Read-out in assay [15]: Monocyte Chemoattractant Protein-1 (MCP1), CCL2 (gene 6347)
Put plainly: BSK_4H_MCP1: BioMAP Diversity Plus: 4H Assay for Monocyte Chemoattractant Protein-1 (MCP1) Biomarker Activity (AID 2283018; active = hit-call score of the fitted dose curve at least 0.9, where 1 is the maximum; inactive = score below 0.9). Conditions: primary human endothelial cells (HUVEC); actives raise or lower the signal. In outline: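 ELISA read-out of MCP-1 from human vascular endothelial primary cells taken at 24 hours after compound exposure. Activity was fitted in both directions relative to DMSO, which served as negative control.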

The target in assay [16] is Retinoic acid receptor alpha (Homo sapiens) (UniProt P10276). Put plainly: ATG_RARa_TRANS: Attagene TRANS-FACTORIAL HepG2 Assay for human Retinoic Acid Receptor alpha (RARa) (AID 2283005). In outline:
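HepG2 transiently transfected with multiplex GAL4-UAS reporter units including a human RARa–GAL4 chimera; 24 h compound exposure. Reporter mRNA quantified by RT-PCR, 6-FAM labeling and capillary electrophoresis; gain of signal versus DMSO.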

Read-out in assay [17]: Interleukin-1 alpha (IL1a), IL1A (gene 3552)
Briefly: BSK_BE3C_IL1a: BioMAP Diversity Plus: BE3C Assay for Interleukin-1 alpha (IL1a) Biomarker Activity (AID 2283016; active = hit-call score of the fitted dose curve at least 0.9, where 1 is the maximum; inactive = score below 0.9). Conditions: primary human bronchial epithelial cells; actives raise or lower the signal. Put shortly: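 BE3C primary human bronchial epithelium; cpd 24 h; IL-1a by ELISA; bidirectional fit vs DMSO; parallel SRB (0.1% SRB, 10% TCA fix, 560 nm) for cytotoxicity.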

In assay [18] the target is human Retinoic Acid Receptor beta (RARb), RARB (gene 5915) (UniProt P10826). Put plainly: ATG_RARb_TRANS: Attagene TRANS-FACTORIAL HepG2 Assay for human Retinoic Acid Receptor beta (AID 2283004). Put shortly: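 Fluorescent capillary-electrophoresis detection of GAL4-UAS reporter mRNA defines the endpoint, with induction over DMSO-treated wells scored as activity. Transiently transfected human hepatoma HepG2 cells expressing exogenous NR–Gal4 proteins are exposed to test chemicals for 24 h.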
human Retinoic Acid Receptor beta (RARb), RARB (gene 5915), sequence (P10826 whole entry, looked up, the tested form may be a part): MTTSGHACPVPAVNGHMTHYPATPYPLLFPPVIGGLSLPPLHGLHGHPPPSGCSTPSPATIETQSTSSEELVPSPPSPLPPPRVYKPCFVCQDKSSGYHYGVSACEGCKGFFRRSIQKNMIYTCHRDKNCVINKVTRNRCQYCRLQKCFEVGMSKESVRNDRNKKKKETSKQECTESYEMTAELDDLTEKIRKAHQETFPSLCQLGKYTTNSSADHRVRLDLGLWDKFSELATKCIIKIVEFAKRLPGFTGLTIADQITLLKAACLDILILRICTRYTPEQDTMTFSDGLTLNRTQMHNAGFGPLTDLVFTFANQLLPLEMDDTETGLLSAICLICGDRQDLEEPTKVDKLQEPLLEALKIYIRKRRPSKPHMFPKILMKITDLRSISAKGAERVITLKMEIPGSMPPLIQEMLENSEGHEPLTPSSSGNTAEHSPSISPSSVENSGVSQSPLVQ

The target in assay [19] is human Retinoic Acid Receptor gamma (RARg), RARG (gene 5916) (UniProt P13631). Briefly: ATG_RARg_TRANS: Attagene TRANS-FACTORIAL HepG2 Assay for human Retinoic Acid Receptor gamma (RARg) (AID 2283009). In outline: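 Transient transfection of HepG2 with multi-reporter constructs, then 24 h chemical treatment. Total RNA isolated, reverse-transcribed, PCR-amplified, fluorescently labelled and resolved by capillary electrophoresis; activity scored as mRNA induction versus DMSO.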
human Retinoic Acid Receptor gamma (RARg), RARG (gene 5916), sequence (P13631 whole entry, looked up): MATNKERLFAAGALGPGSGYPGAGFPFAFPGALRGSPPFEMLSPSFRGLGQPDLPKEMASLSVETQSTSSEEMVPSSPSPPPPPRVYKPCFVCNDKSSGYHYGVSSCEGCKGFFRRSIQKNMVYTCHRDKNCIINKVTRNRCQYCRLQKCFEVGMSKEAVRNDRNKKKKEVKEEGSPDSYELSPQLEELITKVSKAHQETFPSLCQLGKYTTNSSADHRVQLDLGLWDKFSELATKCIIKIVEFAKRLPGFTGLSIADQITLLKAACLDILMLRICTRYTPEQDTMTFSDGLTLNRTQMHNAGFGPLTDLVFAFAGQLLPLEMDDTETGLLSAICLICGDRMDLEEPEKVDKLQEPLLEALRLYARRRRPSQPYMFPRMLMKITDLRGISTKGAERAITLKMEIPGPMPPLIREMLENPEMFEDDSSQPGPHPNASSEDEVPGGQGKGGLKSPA

Assay [20] deals with human RAR-related Orphan Receptor beta (RORb), RORB (gene 6096) (UniProt Q92753). Briefly: ATG_RORb_TRANS: Attagene TRANS-FACTORIAL HepG2 Assay for human RAR-related Orphan Receptor beta (RORb) (AID 2283010). Put shortly: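 Readout is reporter-gene mRNA induction, detected as fluorescence after RT-PCR and capillary electrophoresis, fitted for gain of signal against DMSO controls. Transiently transfected HepG2 liver cells carrying GAL4-UAS reporter constructs were treated for 24 hours.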

Inconclusive results are not listed. Active and inactive are the calls of the source. The calls were made as follows, unless noted: active = hit-call score of the fitted dose curve at least 0.9, where 1 is the maximum; inconclusive = response in the unintended direction; inactive = score below 0.9.

E-selectin (Homo sapiens), sequence (P16581 whole entry, looked up): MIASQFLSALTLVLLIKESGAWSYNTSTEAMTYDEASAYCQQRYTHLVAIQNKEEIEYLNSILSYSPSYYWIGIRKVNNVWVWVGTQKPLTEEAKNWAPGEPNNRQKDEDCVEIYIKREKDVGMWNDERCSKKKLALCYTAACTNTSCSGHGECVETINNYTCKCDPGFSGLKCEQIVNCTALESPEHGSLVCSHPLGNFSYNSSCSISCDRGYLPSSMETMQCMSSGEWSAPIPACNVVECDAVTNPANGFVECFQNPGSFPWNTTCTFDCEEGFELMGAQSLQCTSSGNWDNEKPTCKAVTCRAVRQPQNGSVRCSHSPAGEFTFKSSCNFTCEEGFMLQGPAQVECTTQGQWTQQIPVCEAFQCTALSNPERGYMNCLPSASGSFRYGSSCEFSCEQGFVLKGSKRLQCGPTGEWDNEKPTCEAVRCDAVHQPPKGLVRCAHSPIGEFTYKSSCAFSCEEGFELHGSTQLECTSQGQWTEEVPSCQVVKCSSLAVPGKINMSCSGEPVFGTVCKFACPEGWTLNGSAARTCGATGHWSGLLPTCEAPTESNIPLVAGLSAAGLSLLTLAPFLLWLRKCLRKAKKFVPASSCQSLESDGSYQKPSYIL
human Thyroid Receptor alpha (THRa1), THRA (gene 7067), sequence (P10827 whole entry, looked up, the tested form may be a part): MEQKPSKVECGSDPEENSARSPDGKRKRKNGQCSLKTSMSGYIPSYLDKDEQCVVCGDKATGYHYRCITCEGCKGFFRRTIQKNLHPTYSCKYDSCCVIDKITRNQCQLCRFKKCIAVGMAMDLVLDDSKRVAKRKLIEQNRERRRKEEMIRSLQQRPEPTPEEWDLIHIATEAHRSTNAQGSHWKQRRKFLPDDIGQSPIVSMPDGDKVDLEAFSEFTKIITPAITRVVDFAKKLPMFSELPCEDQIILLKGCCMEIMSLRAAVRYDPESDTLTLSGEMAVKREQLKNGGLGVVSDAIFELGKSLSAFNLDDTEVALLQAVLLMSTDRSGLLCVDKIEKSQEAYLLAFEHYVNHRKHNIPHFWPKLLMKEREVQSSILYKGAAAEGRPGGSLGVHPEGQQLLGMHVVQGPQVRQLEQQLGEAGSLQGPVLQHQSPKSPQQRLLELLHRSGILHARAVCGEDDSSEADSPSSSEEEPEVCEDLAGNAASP
Nuclear receptor subfamily 1 group I member 2 (Homo sapiens), sequence (O75469 whole entry, looked up, the tested form may be a part): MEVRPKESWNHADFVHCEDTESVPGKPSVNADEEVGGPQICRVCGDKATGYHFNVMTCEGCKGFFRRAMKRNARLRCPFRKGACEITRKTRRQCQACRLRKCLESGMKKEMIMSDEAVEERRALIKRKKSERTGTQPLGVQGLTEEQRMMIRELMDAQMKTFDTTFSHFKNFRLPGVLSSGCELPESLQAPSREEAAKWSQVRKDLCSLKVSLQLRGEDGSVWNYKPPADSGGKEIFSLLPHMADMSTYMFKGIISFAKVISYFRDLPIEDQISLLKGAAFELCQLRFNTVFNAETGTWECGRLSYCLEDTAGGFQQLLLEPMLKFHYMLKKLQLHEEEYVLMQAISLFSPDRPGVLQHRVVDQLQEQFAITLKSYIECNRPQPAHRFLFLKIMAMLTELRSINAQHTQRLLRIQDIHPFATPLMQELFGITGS
Retinoic acid receptor alpha (Homo sapiens), sequence (P10276 whole entry, looked up, the tested form may be a part): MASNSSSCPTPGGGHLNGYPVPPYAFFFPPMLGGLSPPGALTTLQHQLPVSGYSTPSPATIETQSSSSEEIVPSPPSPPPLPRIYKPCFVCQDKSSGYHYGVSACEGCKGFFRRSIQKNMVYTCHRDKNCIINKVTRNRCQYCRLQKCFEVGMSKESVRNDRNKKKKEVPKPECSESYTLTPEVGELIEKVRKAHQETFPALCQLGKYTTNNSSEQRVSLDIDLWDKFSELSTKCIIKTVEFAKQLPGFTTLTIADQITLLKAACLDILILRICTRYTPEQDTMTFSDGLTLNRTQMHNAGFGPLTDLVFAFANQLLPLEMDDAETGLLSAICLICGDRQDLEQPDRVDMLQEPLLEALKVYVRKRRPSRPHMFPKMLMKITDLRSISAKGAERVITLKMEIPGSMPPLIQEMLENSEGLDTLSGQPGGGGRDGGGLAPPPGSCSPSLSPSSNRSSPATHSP
Peroxisome proliferator-activated receptor gamma (Homo sapiens), sequence (P37231 whole entry, looked up, the tested form may be a part): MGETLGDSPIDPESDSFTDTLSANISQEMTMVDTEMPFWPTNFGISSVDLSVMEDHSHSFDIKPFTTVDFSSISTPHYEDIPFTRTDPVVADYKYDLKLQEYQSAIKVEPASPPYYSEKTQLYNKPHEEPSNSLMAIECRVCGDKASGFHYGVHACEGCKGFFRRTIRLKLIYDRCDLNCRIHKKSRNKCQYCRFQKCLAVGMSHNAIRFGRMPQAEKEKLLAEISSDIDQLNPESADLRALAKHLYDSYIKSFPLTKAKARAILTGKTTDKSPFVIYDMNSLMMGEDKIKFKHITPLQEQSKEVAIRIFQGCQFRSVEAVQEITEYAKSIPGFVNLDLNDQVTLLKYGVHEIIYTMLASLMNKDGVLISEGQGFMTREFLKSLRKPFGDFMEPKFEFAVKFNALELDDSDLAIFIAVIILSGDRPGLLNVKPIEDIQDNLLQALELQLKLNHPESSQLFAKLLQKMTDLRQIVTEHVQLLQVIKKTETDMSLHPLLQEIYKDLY
human Peroxisome Proliferator-activated Receptor alpha (PPARa), PPARA (gene 5465), sequence (Q07869 whole entry, looked up, the tested form may be a part): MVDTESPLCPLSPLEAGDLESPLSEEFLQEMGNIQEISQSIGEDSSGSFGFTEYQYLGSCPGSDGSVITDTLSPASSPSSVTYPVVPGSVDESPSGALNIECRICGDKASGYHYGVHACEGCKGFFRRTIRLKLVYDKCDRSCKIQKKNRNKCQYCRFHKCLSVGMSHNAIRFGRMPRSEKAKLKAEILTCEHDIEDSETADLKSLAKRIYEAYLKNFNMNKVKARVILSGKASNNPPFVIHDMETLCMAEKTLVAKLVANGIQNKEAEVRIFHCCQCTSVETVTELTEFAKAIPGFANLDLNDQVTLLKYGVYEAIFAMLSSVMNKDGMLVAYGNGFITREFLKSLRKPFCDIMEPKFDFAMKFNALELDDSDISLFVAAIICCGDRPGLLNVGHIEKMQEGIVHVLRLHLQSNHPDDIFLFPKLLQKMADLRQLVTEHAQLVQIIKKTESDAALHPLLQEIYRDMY

Turning to `CCOc1nc(F)cc2nc(S(=O)(=O)Nc3c(Cl)cccc3Cl)nn12`, the result in assay [1], in assay [2], in [3], in assay [4], in assay [5] and in assay [6] was inactive. Besides, the result in assay [8], in [9], in assay [10], in [11], in assay [12] and in [13] was inactive. Also, in [15], the result was inactive. The results for the AC50 in assay [7] and in [14] were 24.6 µM (active) and 33.2 µM (active), respectively.
Consider `COCC(=O)N(c1c(C)cccc1C)C(C)C(=O)OC` (stereo not given), for which the outcome in assay [1], in assay [2], in assay [3], in [5], in assay [16] and in [6] was inactive. The outcome in assay [7], in [8], in assay [10], in assay [13], in assay [14] and in assay [15] was inactive.
Take `CS(=O)(=O)c1ccc(C(=O)C2C(=O)CCCC2=O)c([N+](=O)[O-])c1`: the outcome in assay [1], in [2], in assay [3], in assay [4], in [5] and in assay [6] was inactive. Also, the compound was called inactive in assay [7], in [8], in [9], in assay [10], in [11] and in assay [12]. The result in [13], in assay [17], in assay [14] and in [15] was inactive.
`CC(C)=CC1C(C(=O)OCc2coc(Cc3ccccc3)c2)C1(C)C` (stereo not given): the result in assay [1], in assay [3], in assay [4], in assay [5], in [18] and in assay [16] was inactive. For the same compound, the compound was called inactive in [8], in assay [19], in [10], in assay [11], in assay [12] and in assay [15]. In addition, the half-maximal activity concentration (AC50) was 8.05 µM (active) in assay [2]; 10.3 µM (active) in [6]; 13.1 µM (active) in assay [7]; 8.92 µM (active) in assay [13]; 10.4 µM (active) in assay [14].
Take `COCc1cnc(C2=NC(C)(C(C)C)C(=O)N2)c(C(=O)O)c1` (stereo not given): the result in [1], in assay [2], in [3], in [5], in [18] and in [16] was inactive. In addition, the outcome in assay [6], in assay [7], in assay [8], in assay [19], in [20] and in assay [10] was inactive. The outcome in assay [11], in assay [12], in assay [13], in assay [17], in assay [14] and in [15] was inactive.
For `CC1(C)CON(Cc2ccccc2Cl)C1=O`, the outcome in [1], in assay [2], in assay [3], in assay [4], in assay [5] and in assay [18] was inactive. The outcome in [16], in assay [6], in assay [7], in [8], in [19] and in assay [20] was inactive. Also, the compound was classed as inactive in assay [9], in [10], in assay [12], in assay [13], in assay [17] and in assay [14]. The outcome in assay [15] was inactive.
Take `CCCN(CC)CC1COC2(CCC(C(C)(C)C)CC2)O1` (stereo not given): the outcome in [1], in assay [2], in assay [3], in assay [4], in [5] and in assay [6] was inactive. In addition, the compound was classed as inactive in [8], in assay [19], in assay [20], in [9], in assay [10] and in [11]. Further, the result in [12], in assay [13], in assay [17], in assay [14] and in assay [15] was inactive.
For the compound `CN/C(=N\[N+](=O)[O-])NCc1cnc(Cl)s1`, the outcome in assay [1], in assay [2], in assay [3], in [5], in [16] and in [6] was inactive. Besides, the compound was called inactive in [8], in assay [12], in assay [13], in [14] and in assay [15].

One may read the AC50 as the concentration giving half of the maximal activity seen.
